# Bioassay records as filed in PubChem.
# FLuc modulator: firefly luciferase modulation, counter-screen for miR-21 project; P08659; purified FLuc, Km substrates, luminescence inhibition; Potency, µM (top dose mostly 57.5 µM), for the others: top-dose activity change, negative = inhibition, usual class: inhibitors; 360,000 compounds, 6.9% hits;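 also: plate controls were vehicle for no effect and reference inhibitor for full effect; nearly all actives have a fitted effect of over 55% in size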
# Target sequence (P08659 whole entry, looked up): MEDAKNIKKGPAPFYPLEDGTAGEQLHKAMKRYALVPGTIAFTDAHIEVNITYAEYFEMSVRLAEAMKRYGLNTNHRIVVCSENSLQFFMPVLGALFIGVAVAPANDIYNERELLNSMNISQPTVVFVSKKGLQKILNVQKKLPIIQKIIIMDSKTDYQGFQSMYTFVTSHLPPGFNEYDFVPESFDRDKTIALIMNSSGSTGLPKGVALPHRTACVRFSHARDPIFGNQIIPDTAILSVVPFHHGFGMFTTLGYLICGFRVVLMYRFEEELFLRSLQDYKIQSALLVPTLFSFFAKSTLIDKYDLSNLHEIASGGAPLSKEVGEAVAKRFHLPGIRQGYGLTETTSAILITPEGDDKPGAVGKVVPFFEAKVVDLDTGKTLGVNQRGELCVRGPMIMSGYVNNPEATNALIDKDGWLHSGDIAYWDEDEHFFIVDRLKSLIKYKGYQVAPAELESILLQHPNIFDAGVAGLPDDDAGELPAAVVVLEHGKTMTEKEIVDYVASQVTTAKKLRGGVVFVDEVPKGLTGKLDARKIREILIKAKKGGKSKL
#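 Biochemical qHTS of compounds, final roughly 60 µM downward over six points, against 10 nM purified firefly luciferase using Km concentrations of substrates (10 uM D-luciferin, 10 uM ATP) in Tris acetate pH 7.5 buffer; luminescence output.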
# SMN2 splice enh: SMN2 splice variant enhancement; 210,000 compounds, 2.8% hits; HEK293 SMN2-luciferase splicing reporter, luminescence, 30-36 h; Potency, µM (series often up to 46.1 µM), for the others: top-dose activity change, positive = activation, most hits filed as activators; AID 1458; also: % of control where 0% means no effect; nearly all actives have a fitted effect of over 55% in size
#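 HEK293 cells carry an SMN2 […]–luciferase reporter in which exon 7 inclusion puts luciferase in frame. Cells were plated 10-12 h before compound addition, then incubated 30-36 h at 37C. ONE-Glo luminescence was read; sodium butyrate at 4.5 mM final served as control.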
# ELG1 DNA repair: inhibitors of ELG1-dependent DNA repair in HEK293T cells; HEK293T ELG1-luciferase reporter, luminescence, 16 h; DNA damage induced by 5-fluorouridine; Potency, µM (series often up to 46.1 µM), for inactives: top-dose activity change, negative = inhibition, actives largely listed as inhibitors; 330,000 compounds, 2.3% hits; AID 504467; also: % is scaled to controls: 0 for no effect and ±100 for the full control effect; nearly all actives have a fitted effect of over 55% in size
#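 Reporter activity after DNA damage by 5-fluorouridine is monitored. Compound-treated cells incubate 16 hr at 37 °C, then ONE-Glo is added for 30 min before luminescence reading.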
# ELG1 genotox: inducers of genotoxicity in HEK293T ELG1-luciferase cells; HEK293T ELG1-luciferase reporter, luminescence, 16 h; AID 504466; Potency, µM (highest dose often 46 µM), inactives show at the top dose activity change, positive = activation, actives largely listed as activators; 330,000 compounds, 1.3% hits; also: % of control where 0% means no effect; nearly all actives have a fitted effect of over 60% in size
#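 ELG1-luciferase HEK293T cells, 2,000/well; compound pinned in; 16 hr, 37 °C, 5% CO2; ONE-Glo, 30 min RT; luminescence on CCD imager.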
# NPC1 promoter act: activators of NPC1 promoter; Potency, µM (series often up to 9.22 µM), inactives show at the highest dose activation, actives largely listed as activators; 320,000 compounds, 2.4% hits; AID 485313; Huh7 NPC1 promoter luciferase reporter, 24 h; also: % of control where 0% means no effect; nearly all actives have a fitted effect of over 60% in size
#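 Luciferase expression driven by the NPC1 promoter was measured in stably transfected Huh7 cells after a 24 h compound incubation, using a luciferase reagent and a luminescence read.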
# Rab9 prom act: activators of Rab9 promoter | AID 485297 | 320,000 compounds, 2.8% hits | Huh7 Rab9 promoter-luciferase reporter, luminescence, 24 h | Potency, µM (doses to about 9.22 µM), without a hit: top-dose activation, negative = inhibition, usual class: activators; also: % of control where 0% means no effect; nearly all actives have a fitted effect of over 60% in size
#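 Using Huh7 cells stably transfected with Rab9 promoter–luciferase, compounds were incubated 24 h at 37 °C, 5% CO2; luciferase luminescence was read 10 min after reagent addition.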
# * marks the source's active call; other numbers are inactive results; ? = inconclusive; · = no result given; [ ] = remark or other dose. This is a sample that favours compounds with a hit; in the whole collection about 9.2% have one here. Calls follow the shape of the dose curve; as a rule, active = well fitted curve in the direction sought with a large enough effect; inconclusive = small, poorly fitted or top-dose-only effect, or another doubt; inactive = no such curve, though single readings can be large; an effect the other way counts as inactive or inconclusive. Potency is read from the fitted curve at half-maximal effect.
SMILES,FLuc modulator,SMN2 splice enh,ELG1 DNA repair,ELG1 genotox,NPC1 promoter act,Rab9 prom act
CC(C)NC(=O)N1CCC2(CC1)CCN(C(=O)c1ccco1)CC2,·,1%,·,·,·,·
Cc1ccc(/C=C2\SC(=S)N(CCCC(=O)Nc3ccccc3C(=O)O)C2=O)cc1,4%,·,0%,11%,3%,-2%
CCOc1ccccc1C(=O)NCC(=O)NNC(=O)c1cccs1,·,·,16%,-1%,·,·
CSc1nc2ncc(C#N)cn2n1,-1%,8%,-6%,-3%,4%,-1%
Cc1ccc(-c2cc(C(=O)N/N=C/c3ccoc3)c3ccccc3n2)cc1,4.8µM*,·,-10%,-3%,-8%,-7%
CCOC(=O)[C@@H]1[C@H]2COc3cc(OC)ccc3[C@@H]2N2C(=O)N(c3cccc(C)c3)C(=O)[C@]12C,·,·,?,2%,·,·
Cc1occc1C(=O)Nc1ccc2ccccc2c1,3.4µM*,11µM*,?,?,1.4µM*,2.5µM*
CNC(=O)C12CC3CC(CC(Cl)(C3)C1)C2,-1%,6%,30%,-4%,-1%,-2%
O=c1cc(-c2cccc(F)c2)[nH]c2ccccc12,-26%,-27%,-1%,?,-12%,-21%
CCc1nnc(NS(=O)(=O)c2ccc(N/C=C\C(=O)c3cccc(OC)c3)cc2)s1,17µM*,3%,10%,10%,1%,-7%
Cn1c(/N=C/c2c(O)ccc3ccccc23)nc2ccccc21,?,-19%,?,16%,-2%,0%
COc1ccc(NC(=O)c2cccc(N3C(=O)c4cccc([N+](=O)[O-])c4C3=O)c2)cc1,8.5µM*,·,?,12%,-3%,13%
CCc1ccc(NC(=S)N2CCCCCCC2)cc1,4.8µM*,16µM*,?,?,?,?
Cc1nc2c(-c3ccc(F)cc3)c(C)nn2c(N2CCOCC2)c1C,-3%,-30%,?,-7%,1%,1%
COc1cccc(NC(=O)CNC(=O)[C@@H]2Cc3ccccc3CN2C(=O)OC(C)(C)C)c1,1%,·,1%,-2%,-8%,-4%
CC12CN3CCN(CC(C3)/C1=N\NC(=O)Nc1cccc(Cl)c1)C2,2%,4%,?,-9%,2%,23%
COc1cccc2c1cc1c(=O)n(CC(=O)NCc3ccc(N(C)C)cc3)nc(C)n12,4%,21%,·,·,·,·
COC(=O)N1C2CC(=O)O[C@@H]3c4cc5c(cc4[C@]1(C)[C@@]3(Br)c1ccccc12)OCO5,·,-30%[9.22 µM],·,·,·,·
CSc1cccc(-n2nnc(-c3nsc(NC(=O)c4cccs4)n3)c2C)c1,2.7µM*,·,·,·,·,·
O=C1O/C(=C\c2ccccc2)c2ccccc21,12µM*,-5%,12%,1%,-3%,-3%
O=C(c1ccc(F)cc1)c1cc2ccc(O)cc2oc1=O,15µM*,·,?,?,28%,15%
COc1ccccc1/C=N/Nc1cc(C)nc2ccc(C)cc12,-12%,·,?,7%,16%,11%
Cc1nn(C)c(C)c1NS(=O)(=O)c1ccccc1Cl,0%,·,9%,1%,0%,2%
COc1ccc2c(c1)CCc1c(C(=O)NCC(C)C)noc1-2,3.4µM*,4.5µM*,?,13µM*,1.1µM*,1.4µM*
Oc1cccc(/C=N/Nc2cc(N3CCCC3)nc(N3CCCC3)n2)c1,13µM*,-18%,26µM*,-8%,-1%,0%
